Results reported in PubChem BioAssay (Tox21).
Results filed as inconclusive are left out. Entries that show only a call come without a potency. A number with no mark means an inactive call. Activity calls are given as the source filed them. Calls follow the shape of the dose curve; as a rule, active = well fitted cell-killing curve with a large enough effect in the repeat runs; inconclusive = weak or mixed curves, or effect the other way; inactive = flat fitted curve, though single readings scatter.

Columns and labels:
[1] = cAMP Responsive Elements (CRE) small molecule antagonists, cell-based qHTS assay: qHTS cell viability counter screen (AID 2060913); also: nearly all actives have a fitted effect of over 40% in size
Summary of the method: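 CRE-bla HEK293T cells (2,000/well, 18 h) given compound plus NKH477 0.25 uM final for 3 h at 37C; viability counter-screen by CellTiter-Glo luminescence in same wells after 30 min.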

[2] = cAMP Responsive Elements (CRE) small molecule agonists, cell-based qHTS assay: qHTS cell viability counter screen (AID 2060914); also: nearly all actives have a fitted effect of over 50% in size; also: potency is read from the fitted curve at half-maximal effect
Summary of the method: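 Cytotoxicity was measured as ATP luminescence (CellTiter-Glo, 30 min at room temperature) in the same wells as the CRE-bla FRET read-out. HEK293T CRE-bla cells had 3 h compound exposure at 37C/5% CO2.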

**Q.** What does the source list for `CCN(CCCc1ccccc1)CCCc1ccccc1`?
**A.** Potency [1]: inactive; Potency [2]: inactive

**Q.** Which results are given for `CC1=CC=C(C(C)C)CC1`?
**A.** Potency [1]: inactive; Potency [2]: inactive

**Q.** Which Potency [1] does the source give for `Nc1ccc(C(=O)OCC(O)CO)cc1` (centres undefined) here?
**A.** inactive

**Q.** What about the Potency [2] of the same compound?
**A.** inactive

**Q.** What does the source list for `C=O`?
**A.** Potency [1]: inactive; Potency [2]: inactive

**Q.** Which Potency [1] does the source give for `CCn1cc(C(=O)O)c(=O)c2cc(F)c(N3CCNCC3)cc21` here?
**A.** inactive

**Q.** And the Potency [2]?
**A.** inactive

**Q.** With `COCc1ccc(COC)cc1` as the compound, how does the Potency [1] read?
**A.** inactive

**Q.** What about the Potency [2] of the same compound?
**A.** inactive

**Q.** Which Potency [1] does the source give for `CC[C@H]1OC(=O)[C@H](C)[C@@H](O[C@H]2C[C@@](C)(OC)[C@@H](O)[C@H](C)O2)[C@H](C)[C@@H](O[C@@H]2O[C@H](C)C[C@H](N(C)C)[C@H]2O)[C@](C)(O)C[C@@H](C)/C(=N\OCOCCOC)[C@H](C)[C@@H](O)[C@]1(C)O` here?
**A.** inactive

**Q.** And the Potency [2]?
**A.** 36 µM (active)

**Q.** With `CCCCCCOc1ccccc1C(N)=O` as the compound, how does the Potency [1] read?
**A.** inactive

**Q.** And the Potency [2]?
**A.** inactive

**Q.** Which viability change, negative = cytotoxic [1] does the source give for `O=C(O)O` here?
**A.** 7.81% [at 8.39 µM]

**Q.** What about the activity change, negative = cytotoxicity [2] of the same compound?
**A.** -5.94% [at 8.39 µM]

**Q.** Which results are given for `COC(=O)c1ccc(NC(C)=O)cc1OC`?
**A.** Potency [1]: inactive; Potency [2]: inactive

**Q.** Which Potency [1] does the source give for `O=c1c(O)c(-c2ccc(O)c(O)c2)oc2cc(O)cc(O)c12` here?
**A.** inactive

**Q.** And the Potency [2]?
**A.** inactive

**Q.** For `O=C(CC(C(=O)OC1CCCCC1)S(=O)(=O)O)OC1CCCCC1` (centres undefined), which Potency [1] is on record?
**A.** inactive

**Q.** What about the Potency [2] of the same compound?
**A.** inactive

**Q.** What does the source list for `c1ccc(CSCc2ccccc2)cc1`?
**A.** Potency [1]: inactive; Potency [2]: inactive

**Q.** With `O=C1OC(=O)c2cc([N+](=O)[O-])ccc21` as the compound, how does the Potency [1] read?
**A.** inactive

**Q.** What about the Potency [2] of the same compound?
**A.** inactive

**Q.** With `Nc1nc(N)c2nc(-c3ccccc3)c(N)nc2n1` as the compound, how does the Potency [1] read?
**A.** inactive

**Q.** And the Potency [2]?
**A.** inactive

**Q.** For `CC1CCN(CCCC(=O)c2ccc(F)cc2)CC1`, which Potency [1] is on record?
**A.** inactive

**Q.** And the Potency [2]?
**A.** inactive

**Q.** What does the source list for `CN1CCOC(c2ccccc2)c2ccccc2C1` (centres undefined)?
**A.** Potency [1]: inactive; Potency [2]: inactive

**Q.** Which results are given for `CCN(CC)S(=O)(=O)c1ccc(C(=O)O)cc1`?
**A.** Potency [1]: inactive; Potency [2]: inactive

**Q.** Which Potency [1] does the source give for `O=C(NCC1CCCCN1)c1cc(OCC(F)(F)F)ccc1OCC(F)(F)F` (centres undefined) here?
**A.** inactive

**Q.** And the Potency [2]?
**A.** inactive

**Q.** What does the source list for `N=C(N)N`?
**A.** Potency [1]: inactive; Potency [2]: inactive

**Q.** Which Potency [1] does the source give for `CC(C)CC=O` here?
**A.** inactive

**Q.** What about the Potency [2] of the same compound?
**A.** inactive

**Q.** What does the source list for `CCCN(CCC)c1c([N+](=O)[O-])cc(C(F)(F)F)c(N)c1[N+](=O)[O-]`?
**A.** Potency [1]: inactive; Potency [2]: 60.9 µM (active)

**Q.** Which Potency [1] does the source give for `CC(=O)c1cc2ccccc2s1` here?
**A.** inactive

**Q.** What about the Potency [2] of the same compound?
**A.** inactive

**Q.** What does the source list for `O=C(CCN1CCN2CCCC2C1)N1c2ccccc2Sc2ccc(Cl)cc21` (centres undefined)?
**A.** viability change, negative = cytotoxic [1]: 0.501% [at 18.9 µM]; activity change, negative = cytotoxicity [2]: 5.15% [at 18.9 µM]

**Q.** Which Potency [1] does the source give for `CCCCCCCCCI` here?
**A.** inactive

**Q.** What about the Potency [2] of the same compound?
**A.** inactive

**Q.** For `CCC(O)OCCCOC` (centres undefined), which Potency [1] is on record?
**A.** inactive

**Q.** What about the Potency [2] of the same compound?
**A.** inactive

**Q.** For `O=C1OC(=O)C2CCCCC12` (centres undefined), which Potency [1] is on record?
**A.** inactive

**Q.** What about the Potency [2] of the same compound?
**A.** inactive

**Q.** Which Potency [1] does the source give for `CC(C)(C)c1ccc(O)c(O)c1` here?
**A.** inactive

**Q.** What about the Potency [2] of the same compound?
**A.** inactive

**Q.** With `Cc1cccc(Nc2ccncc2S(=O)(=O)NC(=O)NC(C)C)c1` as the compound, how does the Potency [1] read?
**A.** inactive

**Q.** What about the Potency [2] of the same compound?
**A.** inactive

**Q.** With `Clc1nnc(Cl)c2ccccc12` as the compound, how does the Potency [1] read?
**A.** inactive

**Q.** And the Potency [2]?
**A.** inactive

**Q.** Which Potency [1] does the source give for `Brc1cc(-c2ccc(Br)c(Br)c2Br)cc(Br)c1Br` here?
**A.** inactive

**Q.** What about the Potency [2] of the same compound?
**A.** inactive

**Q.** Which Potency [1] does the source give for `CNCc1cc(F)ccc1Oc1ccc(Cl)c(Cl)c1` here?
**A.** inactive

**Q.** What about the Potency [2] of the same compound?
**A.** inactive

**Q.** Which Potency [1] does the source give for `CCOC(=O)c1ccccc1` here?
**A.** inactive

**Q.** What about the Potency [2] of the same compound?
**A.** inactive

**Q.** What does the source list for `CCCCCCCCCO`?
**A.** Potency [1]: inactive; Potency [2]: inactive

**Q.** For `CC(C)(C)NC[C@H](O)COc1nsnc1N1CCOCC1`, which Potency [1] is on record?
**A.** inactive

**Q.** What about the Potency [2] of the same compound?
**A.** inactive

**Q.** Which Potency [1] does the source give for `CC(C)C=O` here?
**A.** inactive

**Q.** What about the Potency [2] of the same compound?
**A.** inactive

**Q.** For `CCCCCCCCCC(=O)OC`, which Potency [1] is on record?
**A.** inactive

**Q.** And the Potency [2]?
**A.** inactive

**Q.** What does the source list for `C=Cc1ccncc1`?
**A.** Potency [1]: inactive; Potency [2]: inactive

**Q.** Which Potency [1] does the source give for `CC(=O)Nc1ccc(O)cc1` here?
**A.** inactive

**Q.** And the Potency [2]?
**A.** inactive

**Q.** For `NCCCC(N)(C(=O)O)C(F)F` (centres undefined), which Potency [1] is on record?
**A.** inactive

**Q.** What about the Potency [2] of the same compound?
**A.** inactive

**Q.** What does the source list for `CC1=CC(=O)c2ccccc2C1=O`?
**A.** Potency [1]: inactive; Potency [2]: inactive

**Q.** For `COc1ccc(N)c([N+](=O)[O-])c1`, which Potency [1] is on record?
**A.** inactive

**Q.** What about the Potency [2] of the same compound?
**A.** inactive

**Q.** For `CCN(CC)CCOc1ccccc1C(=O)CCc1ccccc1`, which Potency [1] is on record?
**A.** inactive

**Q.** What about the Potency [2] of the same compound?
**A.** inactive

**Q.** For `O=CC(=O)c1ccccc1`, which Potency [1] is on record?
**A.** inactive

**Q.** What about the Potency [2] of the same compound?
**A.** inactive

**Q.** For `CCCc1ccc(OCC(=O)N2CCN(C(=O)COc3ccc(CCC)cc3OC)CC2)c(OC)c1`, which Potency [1] is on record?
**A.** inactive

**Q.** And the Potency [2]?
**A.** inactive

**Q.** Which Potency [1] does the source give for `CC(=O)c1ccccc1O` here?
**A.** inactive

**Q.** And the Potency [2]?
**A.** inactive

**Q.** For `COC(=O)c1cc(Cl)cc(Cl)c1`, which Potency [1] is on record?
**A.** inactive

**Q.** And the Potency [2]?
**A.** inactive

**Q.** For `O=C1c2ccccc2C(=O)c2cc(Cl)ccc21`, which viability change, negative = cytotoxic [1] is on record?
**A.** -0.399% [at 8.39 µM]

**Q.** What about the activity change, negative = cytotoxicity [2] of the same compound?
**A.** 2.19% [at 8.39 µM]

**Q.** What does the source list for `COc1cc(-c2ccc(N=C=O)c(OC)c2)ccc1N=C=O`?
**A.** Potency [1]: inactive; Potency [2]: inactive

**Q.** With `CCN(CC)CC(=O)Nc1c(C)cccc1C(=O)OC` as the compound, how does the Potency [1] read?
**A.** inactive

**Q.** What about the Potency [2] of the same compound?
**A.** inactive

**Q.** Which Potency [1] does the source give for `Cc1ccc(S(N)(=O)=O)cc1` here?
**A.** inactive

**Q.** And the Potency [2]?
**A.** inactive

**Q.** Which Potency [1] does the source give for `CC(c1cc2ccccc2s1)N(O)C(N)=O` (centres undefined) here?
**A.** inactive

**Q.** What about the Potency [2] of the same compound?
**A.** inactive

**Q.** For `O=C(O)CCC(=O)O`, which Potency [1] is on record?
**A.** inactive

**Q.** And the Potency [2]?
**A.** inactive

**Q.** Which results are given for `Oc1ccc(Cc2ccccc2)cc1`?
**A.** Potency [1]: inactive; Potency [2]: inactive

**Q.** What does the source list for `Cc1onc(-c2ccccc2Cl)c1C(=O)N[C@@H]1C(=O)N2[C@@H]1SC(C)(C)[C@@H]2C(=O)O`?
**A.** Potency [1]: inactive; Potency [2]: inactive

**Q.** Which results are given for `Nc1ccc(S(=O)(=O)O)c(N)c1`?
**A.** Potency [1]: inactive; Potency [2]: inactive

**Q.** Which Potency [1] does the source give for `CC(C)(C)NCC(O)COc1ccc(NC(=O)NC2CCCCC2)cc1` (centres undefined) here?
**A.** inactive

**Q.** What about the Potency [2] of the same compound?
**A.** inactive
